# Source: PubChem BioAssay AID1159580 (chemical genetic matrix, 2015)
# “And” between values parts separate entries of the source, which are not always exact repeats. Equal values may be shown once. Among all 5,500 compounds or so, about 2,000 (36%) were called active. About 18% were inconclusive and are not listed. The list shows a part of the results. Unmarked numbers belong to inactive results. No stated cut-off is given here; in the data, active means normalized growth mostly below about 0.91 (no sharp cut-off); inconclusive means no clear call, values can overlap the other calls; inactive means mostly above about 0.92.
# Assay: chemical genetic growth profiling, strain panel (AID 1159580);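 further: tested at 20 µM; growth read once vehicle control cultures reached saturation at 30 °C; 1 = growth at the plate median or of vehicle wells; lower values mean less growth of the strain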
# Conditions: S. cerevisiae deletion strains, growth OD
structure (smiles),measurement,setting,value
C[C@@H]1CC[C@H]2[C@@H](C)C(O)O[C@@H]3O[C@@]4(C)CC[C@@H]1[C@]32OO4 (some centres not stated),normalized growth,"locus YAL013W, strain DEP1, active compounds read low",0.528 (active)
same,normalized growth,"locus YAL021C, strain ccr4, active compounds read low",0.507 (active)
same,normalized growth,"locus YAL026C, strain drs2, active compounds read low",0.358 (active)
same,normalized growth,"locus YAL030W, strain snc1, active compounds read low",0.319 (active)
same,normalized growth,"locus YBL061C, strain skt5, active compounds read low",0.337 (active)
same,normalized growth,"locus YBR009C, strain hhf1, active compounds read low",0.215 (active)
same,normalized growth,"locus YBR021W, strain FUR4, active compounds read low",0.857
same,normalized growth,"locus YBR023C, strain chs3, active compounds read low",0.331 (active)
same,normalized growth,"locus YBR171W, strain sec66, active compounds read low",0.608 (active)
same,normalized growth,"locus YBR229C, strain ROT2, active compounds read low",0.7 (active)
same,normalized growth,"locus YBR231C, strain swc5, active compounds read low",0.253 (active)
same,normalized growth,"locus YBR279W, strain paf1, active compounds read low",0.276 (active)
same,normalized growth,"locus YCL011C, strain gbp2, active compounds read low",0.231 (active)
same,normalized growth,"locus YCL016C, strain dcc1, active compounds read low",0.275 (active)
same,normalized growth,"locus YCL029C, strain bik1, active compounds read low",0.325 (active)
same,normalized growth,"locus YCL061C, strain MRC1, active compounds read low",0.312 (active)
same,normalized growth,"locus YCL069W, strain vba3, active compounds read low",0.315 (active)
same,normalized growth,"locus YCR088W, strain abp1, active compounds read low",0.321 (active)
same,normalized growth,"locus YDL005C, strain med2, active compounds read low",0.448 (active)
same,normalized growth,"locus YDL035C, strain GPR1, active compounds read low",0.295 (active)
same,normalized growth,"locus YDL040C, strain nat1, active compounds read low",0.408 (active)
same,normalized growth,"locus YDL074C, strain BRE1, active compounds read low",0.556 (active)
same,normalized growth,"locus YDL101C, strain DUN1, active compounds read low",0.325 (active)
same,normalized growth,"locus YDL134C, strain PPH21, active compounds read low",0.314 (active)
same,normalized growth,"locus YDL185W, strain tfp1, active compounds read low",0.139 (active)
same,normalized growth,"locus YDL192W, strain arf1, active compounds read low",0.547 (active)
same,normalized growth,"locus YDR001C, strain nth1, active compounds read low",0.377 (active)
same,normalized growth,"locus YDR069C, strain doa4, active compounds read low",0.386 (active)
same,normalized growth,"locus YDR101C, strain arx1, active compounds read low",0.459 (active)
same,normalized growth,"locus YDR137W, strain rgp1, active compounds read low",0.348 (active)
same,normalized growth,"locus YDR150W, strain NUM1, active compounds read low",0.262 (active)
same,normalized growth,"locus YDR159W, strain sac3, active compounds read low",0.471 (active)
same,normalized growth,"locus YDR162C, strain NBP2, active compounds read low",0.356 (active)
same,normalized growth,"locus YDR195W, strain ref2",0.54 (active)
same,normalized growth,"locus YDR297W, strain sur2, active compounds read low",0.384 (active)
same,normalized growth,"locus YDR318W, strain mcm21, active compounds read low",0.258 (active)
same,normalized growth,"locus YDR334W, strain swr1, active compounds read low",0.276 (active)
same,normalized growth,"locus YDR335W, strain msn5, active compounds read low",0.492 (active)
same,normalized growth,"locus YDR388W, active compounds read low",0.316 (active)
same,normalized growth,"locus YDR392W, strain spt3, active compounds read low",0.133 (active)
same,normalized growth,"locus YDR502C, strain sam2, active compounds read low",0.415 (active)
same,normalized growth,"locus YEL003W, strain gim4, active compounds read low",0.237 (active)
same,normalized growth,"locus YEL037C, strain rad23, active compounds read low",0.407 (active)
same,normalized growth,"locus YEL061C, strain CIN8 (second series), active compounds read low",0.295 (active)
same,normalized growth,"locus YEL061C, strain CIN8, active compounds read low",0.302 (active)
same,normalized growth,"locus YER015W, strain faa2, active compounds read low",0.179 (active)
same,normalized growth,"locus YER016W, strain bim1, active compounds read low",0.235 (active)
same,normalized growth,"locus YER110C, active compounds read low",0.275 (active)
same,normalized growth,"locus YER111C, strain swi4, active compounds read low",0.5 (active)
same,normalized growth,"locus YER155C, strain BEM2 (second series), active compounds read low",0.568 (active)
same,normalized growth,"locus YER155C, strain BEM2, active compounds read low",0.345 (active)
same,normalized growth,"locus YER167W, strain BCK2, active compounds read low",0.198 (active)
same,normalized growth,"locus YFR010W, strain ubp6, active compounds read low",0.391 (active)
same,normalized growth,"locus YGL078C, strain dbp3, active compounds read low",0.477 (active)
same,normalized growth,"locus YGL086W, strain mad1, active compounds read low",0.279 (active)
same,normalized growth,"locus YGL167C, strain pmr1, active compounds read low",0.781 (active)
same,normalized growth,"locus YGL173C, strain kem1, active compounds read low",0.729 (active)
same,normalized growth,"locus YGL227W, strain vid30, active compounds read low",0.254 (active)
same,normalized growth,"locus YGL240W, strain doc1, active compounds read low",0.23 (active)
same,normalized growth,"locus YGL248W, strain PDE1, active compounds read low",0.282 (active)
same,normalized growth,"locus YGL253W, strain hxk2, active compounds read low",0.251 (active)
same,normalized growth,"locus YGR078C, strain PAC10, active compounds read low",0.527 (active)
same,normalized growth,"locus YGR135W, strain pre9, active compounds read low",0.653 (active)
same,normalized growth,"locus YGR229C, strain SMI1, active compounds read low",0.286 (active)
same,normalized growth,"locus YGR252W, strain gcn5, active compounds read low",0.665 (active)
same,normalized growth,"locus YHR013C, strain ard1, active compounds read low",0.234 (active)
same,normalized growth,"locus YHR027C, strain rpn1, active compounds read low",0.221 (active)
same,normalized growth,"locus YHR030C, strain SLT2, active compounds read low",0.252 (active) and 0.332 (active)
same,normalized growth,"locus YHR079C, strain IRE1 (second series), active compounds read low",0.359 (active)
same,normalized growth,"locus YHR079C, strain IRE1, active compounds read low",0.3 (active)
same,normalized growth,"locus YHR094C, strain hxt1, active compounds read low",0.388 (active)
same,normalized growth,"locus YHR129C, strain ARP1, active compounds read low",0.331 (active)
same,normalized growth,"locus YHR142W, strain chs7, active compounds read low",0.284 (active)
same,normalized growth,"locus YHR200W, strain rpn10, active compounds read low",0.562 (active)
same,normalized growth,"locus YIL066C, strain RNR3, active compounds read low",0.229 (active)
same,normalized growth,"locus YIL073C, strain SPO22, active compounds read low",0.308 (active)
same,normalized growth,"locus YIL125W, strain kgd1, active compounds read low",0.411 (active)
same,normalized growth,"locus YIR030C, strain dcg1, active compounds read low",0.381 (active)
same,normalized growth,"locus YJL092W, strain hpr5, active compounds read low",0.346 (active)
same,normalized growth,"locus YJL095W, strain BCK1 (second series), active compounds read low",0.267 (active)
same,normalized growth,"locus YJL095W, strain BCK1, active compounds read low",0.298 (active) and 0.302 (active)
same,normalized growth,"locus YJL115W, strain asf1, active compounds read low",0.443 (active)
same,normalized growth,"locus YJL129C, strain trk1, active compounds read low",0.538 (active)
same,normalized growth,"locus YJL134W, strain LCB3, active compounds read low",0.589 (active)
same,normalized growth,"locus YJL154C, strain vps35, active compounds read low",0.42 (active)
same,normalized growth,"locus YJL164C, strain tpk1, active compounds read low",0.248 (active)
same,normalized growth,"locus YJL166W, strain qcr8, active compounds read low",0.167 (active)
same,normalized growth,"locus YJL168C, strain set2, active compounds read low",0.422 (active)
same,normalized growth,"locus YJL187C, strain SWE1 (second series), active compounds read low",0.392 (active)
same,normalized growth,"locus YJL187C, strain SWE1, active compounds read low",0.299 (active)
same,normalized growth,"locus YJR043C, strain POL32, active compounds read low",0.369 (active)
same,normalized growth,"locus YJR066W, strain TOR1, active compounds read low",0.319 (active)
